Experimental data from PubChem BioAssay (NCI).
The panel holds about 79,000 compounds, 15% with a hit somewhere; the sample as a whole holds those more often. Active and inactive are the calls of the source. Rule as the data show it: active = growth inhibition above about 70%; inactive = the rest.

Key:
[1] = NCI Yeast Anticancer Drug Screen. Data for the rad50 strain (AID 155);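 also: 0% = growth of vehicle-only cultures of the same strain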; conditions: S. cerevisiae rad50 strain growth inhibition, stronger effect = higher value
How it was run: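 Compounds were tested on a yeast strain with an engineered DNA damage repair alteration; the reported value is growth inhibition normalised to vehicle treatment.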

[2] = NCI Yeast Anticancer Drug Screen. Data for the mec2-1 strain (AID 157); conditions: S. cerevisiae mec2-1 strain, stronger effect = higher value
How it was run: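 Strain: mec2-1 (DNA repair/cell cycle alteration). Compound exposure, then growth measured; inhibition expressed relative to vehicle.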

[3] = NCI Yeast Anticancer Drug Screen. Data for the sgs1 mgt1 strain (AID 161);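 also: 0% = growth of cultures given vehicle only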; conditions: S. cerevisiae sgs1 mgt1 strain, stronger effect = higher value
How it was run: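 Read-out: growth inhibition vs vehicle controls. Cells: mutant yeast strain deficient in DNA damage repair.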

[4] = NCI Yeast Anticancer Drug Screen. Data for the cln2 rad14 strain (AID 165);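 also: 0% = growth equal to vehicle treated cultures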; conditions: S. cerevisiae cln2 rad14 strain, stronger effect = higher value
How it was run: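 Compounds are applied to the cln2 rad14 yeast strain, and growth is then compared with that of vehicle-treated cultures to give inhibition.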

[5] = NCI Yeast Anticancer Drug Screen. Data for the bub3 strain (AID 167); conditions: S. cerevisiae bub3 mutant strain, stronger effect = higher value
How it was run: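 Growth of a checkpoint-deficient yeast mutant is measured after compound exposure. Values represent inhibition relative to vehicle.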

[6] = NCI Yeast Anticancer Drug Screen. Data for the mlh1 rad18 strain (AID 175); conditions: S. cerevisiae mlh1 rad18 strain growth inhibition, stronger effect = higher value
How it was run: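 Read-out is yeast growth inhibition, calculated against vehicle-only controls. The compound was applied to a strain engineered with DNA damage repair alterations.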

[7] = at 5.0 µM (retest, dose inferred, filed as 0.5)
[8] = at 50.0 µM (retest, dose inferred, filed as 5.0)

Measured: growth inhibition

CCOC(=O)C(=O)CC(=O)C(Br)C(Br)c1ccc(Cl)cc1 (configuration not stated)
inactive: [4]; [7] 69%
active: [1]; [7] 78% | [1]; [8] 99% | [1]; at 50.0 µM 99.5% | [2]; [7] 85% | [2]; [8] 99% | [2]; at 50.0 µM 99.6% | [3]; [7] 97% | [3]; [8] 99% | [3]; at 50.0 µM 99.4% | [4]; [8] 100% | [4]; at 50.0 µM 99% | [5]; [7] 92% | [5]; [8] 99% | [5]; at 50.0 µM 99.3% | [6]; [7] 90% | [6]; [8] 99% | [6]; at 50.0 µM 99.5%

COP(=O)(OC)/C(=C/c1cn(C(c2ccccc2)(c2ccccc2)c2ccccc2)cn1)NC=O
active: [3]; at 50.0 µM 79.9%
inactive: [1]; [7] 5% | [1]; [8] 16% | [1]; at 50.0 µM 2.1% | [2]; [7] 2% | [2]; [8] -5% | [2]; at 50.0 µM 60.7% | [3]; [7] -4% | [3]; [8] 41% | [4]; [7] 1% | [4]; [8] 14% | [4]; at 50.0 µM 0.6% | [5]; [7] 0% | [5]; [8] 9% | [5]; at 50.0 µM -1.7% | [6]; [7] -12% | [6]; [8] 40% | [6]; at 50.0 µM 39.2%

CCCCNc1ccc(-c2c(N)nc(N)nc2CC)cc1[N+](=O)[O-]
inactive: [1]; [7] -7% | [1]; [8] 0% | [1]; at 50.0 µM 62.4% | [2]; [7] -16% | [2]; [8] 2% | [2]; at 50.0 µM 17.6% | [3]; [7] -9% | [3]; [8] 15% | [3]; at 50.0 µM 57% | [4]; [7] -34% | [4]; [8] 8% | [4]; at 50.0 µM 27.1% | [5]; [7] -4% | [5]; [8] -1% | [5]; at 50.0 µM -0.35% | [6]; [7] -9% | [6]; [8] -16% | [6]; at 50.0 µM 62.8%

C=CCNC(=O)NC(=O)CSC1=NNC2(C(=O)N1)c1ccccc1-c1ccccc12
active: [1]; [8] 74% | [1]; at 50.0 µM 85.2% | [2]; at 50.0 µM 78.7% | [3]; [8] 85% | [3]; at 50.0 µM 87.1% | [4]; [8] 82% | [4]; at 50.0 µM 85.7% | [5]; [8] 91% | [5]; at 50.0 µM 86.5% | [6]; [8] 88% | [6]; at 50.0 µM 86.7%
inactive: [1]; [7] -4% | [2]; [7] -21% | [2]; [8] 65% | [3]; [7] -11% | [4]; [7] 2% | [5]; [7] -16% | [6]; [7] -6%

CCCc1cc2c(cc1O)CC[C@@H]1[C@@H]2CC[C@]2(C)[C@@H](O)CC[C@@H]12
active: [1]; [8] 96% | [1]; at 50.0 µM 86.5% | [2]; [8] 96% | [2]; at 50.0 µM 85.8% | [3]; [8] 98% | [3]; at 50.0 µM 84.5% | [4]; [8] 77% | [4]; at 50.0 µM 88.5% | [5]; [8] 97% | [5]; at 50.0 µM 87.6% | [6]; [8] 96% | [6]; at 50.0 µM 80.7%
inactive: [1]; [7] -25% | [2]; [7] -30% | [3]; [7] -30% | [4]; [7] -4% | [5]; [7] -33% | [6]; [7] -46%

O=C(CC(O)c1ccccc1)Sc1ccccc1 (configuration not stated)
inactive: [1]; [7] -1% | [1]; [8] 13% | [2]; [7] -2% | [2]; [8] 8% | [2]; at 50.0 µM 50% | [3]; [7] 1% | [3]; [8] 42% | [3]; at 50.0 µM 63.1% | [4]; [7] -2% | [4]; [8] -7% | [4]; at 50.0 µM -9.2% | [5]; [7] -6% | [5]; [8] 4% | [6]; [7] -8% | [6]; [8] 20%
active: [1]; at 50.0 µM 72% | [5]; at 50.0 µM 80% | [6]; at 50.0 µM 74%

OC1(c2ccccc2)c2ccccc2C(O)(c2ccccc2)c2cc3c(cc21)CCCC3 (configuration not stated)
inactive: [2]; [7] 28% | [3]; [7] 17% | [4]; [7] -3% | [5]; [7] 17% | [6]; [7] 51%
active: [1]; [7] 81% | [1]; [8] 96% | [1]; at 50.0 µM 96.8% | [2]; [8] 98% | [2]; at 50.0 µM 97.5% | [3]; [8] 98% | [3]; at 50.0 µM 97.7% | [4]; [8] 97% | [4]; at 50.0 µM 97.7% | [5]; [8] 98% | [5]; at 50.0 µM 96% | [6]; [8] 96% | [6]; at 50.0 µM 96.8%

CCC[CH2][Sn]([CH2]CCC)([O]C(=O)c1ccc(C)c(N)c1)[O]C(=O)c1ccc(C)c(N)c1
active: [1]; [7] 98% | [1]; [8] 98% | [1]; at 50.0 µM 91.7% | [2]; [7] 92% | [2]; [8] 92% | [2]; at 50.0 µM 92% | [3]; [7] 96% | [3]; [8] 96% | [3]; at 50.0 µM 92.5% | [4]; [7] 96% | [4]; [8] 96% | [4]; at 50.0 µM 91.3% | [5]; [7] 90% | [5]; [8] 90% | [5]; at 50.0 µM 89% | [6]; [7] 97% | [6]; [8] 97% | [6]; at 50.0 µM 87.5%

OC1CCCCC1Cc1ccc(Cl)cc1 (configuration not stated)
inactive: [1]; [7] -2% | [1]; [8] 56% | [2]; [7] 4% | [2]; [8] 26% | [3]; [7] 4% | [3]; [8] 31% | [3]; at 50.0 µM 65.3% | [4]; [7] -2% | [4]; [8] 30% | [5]; [7] 32% | [6]; [7] -2% | [6]; [8] 45%
active: [1]; at 50.0 µM 90.5% | [2]; at 50.0 µM 93.8% | [4]; at 50.0 µM 90% | [5]; [8] 97% | [5]; at 50.0 µM 98.8% | [6]; at 50.0 µM 93.4%
